The record followed here is PubChem BioAssay (NCI).

Among the test systems are RPMI-8226 leukemia; OVCAR-8 ovarian; OVCAR-5 ovarian; OVCAR-4 ovarian; SK-OV-3 ovarian; IGROV1 ovarian; OVCAR-3 ovarian; HS 578T breast; NCI/ADR-RES ovarian; T-47D breast; MDA-MB-435 melanoma; SW-620 colon; MCF7 breast; HCT-116 colon; HCC-2998 colon; KM12 colon; MDA-MB-468 breast.
Common to all, as to test: NCI-60 one-dose screen, 48 h (100 = growth as untreated, 0 = no growth, -100 = all killed)
What all share (conditions): 10 µM unless noted

Compounds without any hit were thinned out: in the full panel of roughly 83,000, 20% have a hit.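 Interpretation: 100, growth as untreated; towards 0, rising growth inhibition; 0, no net growth; 0 to -100, cell death. Compounds scoring below 10 were considered active.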 Values without a mark were called inactive. Calls of active or inactive are those of the source.

In the case of `Cc1cc(N=C2NC(=O)CS2)n[nH]1`, the growth is 144% in the assay with RPMI-8226 leukemia; 106% in the assay on OVCAR-8 ovarian; 99.6% in the assay on OVCAR-5 ovarian; 123% with OVCAR-4 ovarian; 121% with SK-OV-3 ovarian; 99.8% with IGROV1 ovarian. For the same compound, the growth with OVCAR-3 ovarian is 105%; with HS 578T breast it was 102%; in the assay on NCI/ADR-RES ovarian it was 111%; in the assay on T-47D breast, 101%; in the assay on MDA-MB-435 melanoma, 113%; in the assay on SW-620 colon, 103%. Moreover, the growth with MCF7 breast was -92.2% (active); in the assay with HCT-116 colon, 103%; in the assay on HCC-2998 colon, 112%; with KM12 colon it was 101%; with MDA-MB-468 breast it was 114%.
`C/C(=N\Nc1ccc(S(N)(=O)=O)cc1)c1ccc(N=Nc2c(Nc3ccccc3)[nH][nH]c2=O)cc1`: the growth in the assay on RPMI-8226 leukemia was 3.47% (active); in the assay on OVCAR-8 ovarian, -20.2% (active); with OVCAR-5 ovarian, 58.3%; in the assay with OVCAR-4 ovarian it was 42.6%; in the assay with SK-OV-3 ovarian, -15.5% (active); in the assay with IGROV1 ovarian, 43.3%. For the same compound, the growth with OVCAR-3 ovarian is -2.25% (active); with HS 578T breast, 21.5%; in the assay on NCI/ADR-RES ovarian it was 89.6%; in the assay with T-47D breast it was -30.8% (active); with SW-620 colon, 18.1%; with MCF7 breast, -31.2% (active). In addition, the growth with HCT-116 colon was 0.299% (active); with HCC-2998 colon, -24.6% (active); with KM12 colon, 3.69% (active); in the assay on MDA-MB-468 breast, -35.6% (active).
Regarding `COc1ccc(C(=O)/C=C/c2cccc(Cl)c2)cc1S(N)(=O)=O`, the growth with RPMI-8226 leukemia was -5.22% (active); with OVCAR-8 ovarian it was -70.3% (active); with OVCAR-5 ovarian, -17.8% (active); in the assay on OVCAR-4 ovarian, 46.4%; in the assay with SK-OV-3 ovarian, 49.8%; in the assay with IGROV1 ovarian, 6.51% (active). Also, the growth in the assay with OVCAR-3 ovarian is -58.8% (active); with HS 578T breast, 95.4%; in the assay on NCI/ADR-RES ovarian it was 14.3%; in the assay with T-47D breast, -53.8% (active); with MDA-MB-435 melanoma, 14%; in the assay with SW-620 colon, -19.9% (active). Further, the growth with MCF7 breast is -67% (active); in the assay on HCT-116 colon, -64.2% (active); in the assay with HCC-2998 colon it was 1.16% (active); in the assay on KM12 colon it was -57.9% (active); with MDA-MB-468 breast it was -53.8% (active).
Take `CN1CCN(c2ccc(C(=O)/C=C/c3cc(C(F)(F)F)cc(C(F)(F)F)c3)cc2)CC1`: the growth was -19.4% (active) in the assay with RPMI-8226 leukemia; -93.4% (active) with OVCAR-8 ovarian; -95.8% (active) in the assay on OVCAR-5 ovarian; -23.8% (active) in the assay on OVCAR-4 ovarian; -89.5% (active) with SK-OV-3 ovarian; -36.6% (active) with IGROV1 ovarian. Besides, the growth was -54.4% (active) with OVCAR-3 ovarian; 26.9% in the assay on HS 578T breast; -39.3% (active) with NCI/ADR-RES ovarian; -68.7% (active) with T-47D breast; -60.8% (active) with MDA-MB-435 melanoma; -44.8% (active) in the assay with SW-620 colon. The growth with MCF7 breast is -82.3% (active); in the assay with HCT-116 colon, -87.4% (active); in the assay with HCC-2998 colon it was -91% (active); with KM12 colon it was -56.8% (active); in the assay with MDA-MB-468 breast, -69.3% (active).
For `O=C(NNc1nc2cc(C(F)(F)F)ccc2n2cccc12)c1cnccn1`, the growth in the assay with RPMI-8226 leukemia was 1.97% (active); in the assay with OVCAR-8 ovarian, -77.2% (active); in the assay with OVCAR-5 ovarian, -59.2% (active); in the assay on OVCAR-4 ovarian, -43.9% (active); with SK-OV-3 ovarian it was -88.2% (active); with IGROV1 ovarian, -16.3% (active). For the same compound, the growth in the assay on OVCAR-3 ovarian was -47.7% (active); with HS 578T breast it was 16.3%; in the assay on NCI/ADR-RES ovarian, -12% (active); in the assay with T-47D breast it was -74% (active); in the assay on MDA-MB-435 melanoma, -56.1% (active); in the assay with SW-620 colon, -26.4% (active). Besides, the growth with MCF7 breast was -62.4% (active); in the assay with HCT-116 colon, -94.6% (active); in the assay on HCC-2998 colon it was -72.2% (active); in the assay with KM12 colon, -55% (active); in the assay with MDA-MB-468 breast, -47.7% (active).
Consider `COc1cccc(/C=C/C(=O)c2ccc(OC)c(S(N)(=O)=O)c2)c1`, for which the growth is -9.86% (active) in the assay on RPMI-8226 leukemia; 10.5% in the assay on OVCAR-8 ovarian; 24.2% in the assay with OVCAR-5 ovarian; 57.7% in the assay with OVCAR-4 ovarian; 67.8% in the assay with SK-OV-3 ovarian; 42.1% in the assay on IGROV1 ovarian. Moreover, the growth in the assay on OVCAR-3 ovarian was 16.3%; in the assay with HS 578T breast, 91.6%; with NCI/ADR-RES ovarian, 13.3%; in the assay on T-47D breast it was 21%; in the assay with MDA-MB-435 melanoma, 34.1%; in the assay on SW-620 colon it was 8.39% (active). For the same compound, the growth in the assay on MCF7 breast was 7.97% (active); with HCT-116 colon, -73.8% (active); in the assay on HCC-2998 colon it was 29.7%; in the assay on KM12 colon it was -41.6% (active); in the assay on MDA-MB-468 breast it was 20%.
As to `COc1cc(OC)cc(C(=O)Nc2cccc(-c3cn(-c4ccc(S(N)(=O)=O)cc4)nn3)c2)c1`, the growth in the assay on RPMI-8226 leukemia is 114%; in the assay with OVCAR-8 ovarian, 39.4%; with OVCAR-5 ovarian, 113%; with OVCAR-4 ovarian it was 72%; in the assay on SK-OV-3 ovarian, 47.5%; in the assay on IGROV1 ovarian, 99.5%. Also, the growth in the assay with OVCAR-3 ovarian was 90.9%; with T-47D breast, 87.8%; in the assay on MDA-MB-435 melanoma it was 97.2%; in the assay on SW-620 colon, 99.6%; in the assay with MCF7 breast it was 77.3%; with HCT-116 colon, 94%. For the same compound, the results for the growth in the assay with HCC-2998 colon and in the assay on KM12 colon were 107% and 87.9%, respectively.
On to `O=C1N/C(=N\c2nccs2)S/C1=C\C=C/c1ccccc1`, for which the growth was 39.4% with RPMI-8226 leukemia; 13.7% in the assay with OVCAR-8 ovarian; 61.8% in the assay on OVCAR-5 ovarian; 44.5% in the assay on OVCAR-4 ovarian; 77.7% with SK-OV-3 ovarian; 30.3% with IGROV1 ovarian. Moreover, the growth is 85.2% in the assay with HS 578T breast; 37.4% with NCI/ADR-RES ovarian; 32.7% in the assay on T-47D breast; 44.5% in the assay with MDA-MB-435 melanoma; 41% with SW-620 colon; 16.1% in the assay with MCF7 breast. Also, the growth in the assay on HCT-116 colon is 12.1%; in the assay with HCC-2998 colon, 75.7%; in the assay on KM12 colon, 38%.
On to `CC(=O)NNc1ccc2nnc(-c3ccccc3)n2n1`, for which the growth in the assay on RPMI-8226 leukemia is 115%; in the assay with OVCAR-8 ovarian, 100%; in the assay with OVCAR-5 ovarian it was 113%; with OVCAR-4 ovarian it was 109%; with SK-OV-3 ovarian, 110%; in the assay with IGROV1 ovarian, 108%. The growth in the assay on OVCAR-3 ovarian was 95.4%; in the assay with HS 578T breast, 100%; with NCI/ADR-RES ovarian it was 104%; in the assay on T-47D breast, 105%; in the assay on MDA-MB-435 melanoma, 103%; in the assay on SW-620 colon, 90.6%. The growth was 94.8% in the assay on MCF7 breast; 107% in the assay with HCT-116 colon; 100% with HCC-2998 colon; 104% in the assay on KM12 colon; 101% in the assay on MDA-MB-468 breast.
